# KB-3-1 cytotox – qHTS assay for MDR1-selective chemotherapeutics: Primary screen using the parental adenocarcinoma cell KB-3-1. KB-3-1 viability, CellTiter-Glo ATP luminescence, 72 h. Potency, µM (doses to about 46.1 µM), actives largely listed as cytotoxic. 1.4% of 400,000 active. AID 1347075, 2019; note: potency is the fitted concentration of half-maximal effect; % is set by controls: 0 for no effect and ±100 for the full control effect; nearly all actives have a fitted effect of over 60% in size
#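 Using CellTiter-Glo luminescence, growth of non-resistant KB-3-1 adenocarcinoma cells is assessed 72 h after pin-tool compound addition at 37 °C. Normalized responses across the concentration series yield fitted curves.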
# KB-V1 MDR tox – qHTS assay for MDR1-selective chemotherapeutics: Primary screen using the drug-selected MDR subline cells KB-V1; KB-V1 MDR cells viability, CellTiter-Glo, 72 h; Potency, µM (doses to about 46.1 µM), hits mostly cytotoxic; 3.4% of 400,000 active; note: potency is the fitted concentration of half-maximal effect; % is set by controls: 0 for no effect and ±100 for the full control effect; nearly all actives have a fitted effect of over 60% in size
#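 Luminescent ATP read-out (CellTiter-Glo, 10 min) measures survival of drug-selected KB-V1 MDR cells after 72 h, 37 degrees C compound exposure. Medium: phenol-red-free DMEM, 10% FBS. Values from fitted concentration-response curves.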
# MCF10A rerep – A quantitative high throughput screen for small molecules that induce DNA re-replication in MCF 10a normal breast cells | Potency, µM (highest dose often 46.1 µM), for the others: at the top dose activity, positive = re-replication, usual class: activators | AID 624296, 2012 | 2.9% of 350,000 active | MCF 10A DNA re-replication, Hoechst nuclear intensity, 48 h; note: potency is the fitted concentration of half-maximal effect; % of control where 0% means no effect; nearly all actives have a fitted effect of over 50% in size
# KCNH2 WT inh – qHTS for Inhibitors of KCHN2 3.1: Wildtype qHTS; U2OS, BacMam KCNH2, thallium flux FluxOr; stronger effect = lower value; Voltage-gated inwardly rectifying potassium channel KCNH2 (Homo sapiens), Q12809; 0.37% of 340,000 active; activity change, % at 1.84 µM; AID 720551, 2013;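 active = maximum activity change below -70%; inconclusive = maximum activity change between -70% and -50%; inactive = maximum activity change above -50%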; note: % is set by controls: 0 for no effect and ±100 for the full control effect
#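 U2OS cells were transduced with wild-type KCNH2 virus (2.03 x 10^8 / mL) for 4 h at room temperature, then cultured overnight at 37 C. Thallium flux was read with FluxOr dye. Rate constants were normalized to DMSO controls.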
# SW480 rereplic – A quantitative high throughput screen for small molecules that induce DNA re-replication in SW480 colon adenocarcinoma cells | 1.8% of 340,000 active | Potency, µM (highest dose often 46.1 µM), for inactives: at the top dose re-replication activation, actives largely listed as activators | SW480 DNA re-replication, Hoechst DNA content imaging, 48 h | AID 624297, 2012; note: potency is the fitted concentration of half-maximal effect; % of control where 0% means no effect; nearly all actives have a fitted effect of over 55% in size
#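 DNA re-replication was detected as more nuclei of elevated Hoechst intensity after 48 hr exposure to compound (23 nL pinned per well of 250 cells).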
# KCNH2 3.1 block – qHTS for Inhibitors of KCHN2 3.1: Mutant qHTS; Potassium voltage-gated channel subfamily H member 2, brain isoform KCNH2 3.1 (human); U2OS KCNH2 3.1, thallium flux FluxOr; stronger effect = lower value; activity change, % (tested at about 1.8 µM); 0.95% of 340,000 active;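 active = maximum activity change below -70%; inconclusive = maximum activity change from -70% to -50%; inactive = maximum activity change above -50%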;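 note: thallium influx rate constant from kinetic fluorescence after stimulation buffer; % is set by controls: 0 for no effect and ±100 for the full control effect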
#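 FluxOr-based Tl+ influx in U2OS cells transduced with KCNH2 3.1 virus; rate constants normalized to DMSO controls.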
# Numbers without * were called inactive; i = inactive; ? = inconclusive; nt = no result shown; [ ] = remark or other dose. In the library only some 7.6% were active in any assay of this set; here they are far more common. Unless noted, calls come from the whole dose curve; as a rule, active = well fitted curve in the direction sought with a large enough effect; inconclusive = small, poorly fitted or top-dose-only effect, or another doubt; inactive = no such curve, though single readings can be large; an effect the other way counts as inactive or inconclusive.
SMILES,KB-3-1 cytotox,KB-V1 MDR tox,MCF10A rerep,KCNH2 WT inh,SW480 rereplic,KCNH2 3.1 block
O=[N+]([O-])OC1CO[C@H]2C(O[N+](=O)[O-])COC12 (stereo not given in full),nt,nt,-2%,nt,-1%,nt
Cc1nn(Cc2ccccc2)c(Cl)c1C(=O)OC(C)C(=O)Nc1ccc(F)cc1Cl (stereo not given),i,3.3µM*,21µM*,-1,7%,-16
O=C(CCN1CC2CCC(CC2)C1)c1cccs1,i,i,10µM*,-3,?,-9
C=C1CC2C(CC[C@]3(C)C(=O)CCC23)[C@]2(C)C=CC(=O)C=C12 (stereo not given in full),nt,nt,21%,nt,12%,nt
Fc1ccc(C(OCCN2CCCC2)c2ccc(Br)cc2)cc1 (stereo not given),i,?,?,?,7%,-72*
Cc1cc(=O)n(-c2ccccc2)n1C,?,i,?,-7,13%,-5
Cc1ccccc1-n1c(O)c(/C=C2/C(c3ccccc3)=Nc3ccccc32)c(=O)[nH]c1=O,2.1µM*,1.5µM*,5.2µM*,1,nt,1
Cc1ccc(-c2cc(-c3ccc(C)cc3)[n+](-c3ccccc3)c(-c3ccc(C)cc3)c2)cc1,5.8µM*,i,?,-36,?,-44
COc1ccc(-c2nc(CSCC(=O)N3CCC4(CC3)OCCO4)c(C)o2)cc1OC,i,?,4%,2,7%,-11
CC(C)CCOP(=O)(c1ccc(N(C)C)cc1)C(O)c1ccccc1 (stereo not given),i,i,-1%,-1,?,26
CCOC(=O)[C@]12Cc3cc(OC)ccc3[C@H]1N(CCC(=O)OC)C(=O)c1cc(OC)ccc12,5.2µM*,?,nt,nt,nt,nt
COc1cc2c(cc1O)[C@@H]1Cc3ccc(OC)c(O)c3CN1CC2,5.8µM*,7.3µM*,?,2,?,6
CCC(C)C(=O)N[C@@H](c1ccccc1)[C@@H](O)C(=O)O[C@H]1C[C@@]2(O)[C@@H](OC(=O)c3ccccc3)C3[C@](C)(C(=O)[C@H](OC(C)=O)C(=C1C)C2(C)C)[C@@H](O)C[C@H]1OC[C@@]31OC(C)=O (stereo not given in full),0.0065µM*,i,73%,-8,1.6µM*,-14
COc1ccc2c3c1OC1CC(O)C=CC31CCN(C)C2 (stereo not given),i,i,-3%,-8,1%,9
Clc1ccc2c(c1)C(c1ccccc1)=NCc1nncn1-2,nt,nt,2%,nt,-4%,nt
O=c1[nH]c2ccccc2n1C1CCN(C(CCc2ccccc2)c2nnnn2C2CCCC2)CC1 (stereo not given),?,3.3µM*,nt,nt,nt,nt
COc1cc(/C=C2\C(=O)NC(=O)N(c3ccccc3)C2=O)cc(OC)c1OC,i,i,-6%,-7,-1%,-1
COC(=O)[C@@H]1[C@@H]2C[C@H]3c4[nH]c5cc(OC)ccc5c4CCN3C[C@@H]2C[C@H](OC(=O)/C=C\c2cc(OC)c(OC)c(OC)c2)[C@H]1OC,nt,nt,11%[20.6 µM],nt,10%[20.6 µM],nt
CCC1(c2ccccc2)CCC(=O)NC1=O (stereo not given),nt,nt,7%,nt,-2%,nt
Cc1c(C)n(O)c2ccc3nonc3c12,i,i,21µM*,4,?,5
Cc1c(NS(=O)(=O)c2ccccc2)ccc([N+](=O)[O-])c1Cl,?,?,21µM*,-2,3%,17
CCOC(=O)[C@]12Cc3c(cc(OC)c(OC)c3OC)[C@H]1N(C)C(=O)c1ccccc12,?,i,nt,nt,nt,nt
O=C(O)c1ccc(N=Cc2c(O)[nH]c(=O)[nH]c2=O)cc1,i,?,-1%,0,2%,23
BrCCc1ccccc1,i,i,20%,1,-80%,-14
CC(=O)OO,nt,nt,-3%,nt,2%,nt
SMILES,KB-3-1 cytotox,KB-V1 MDR tox,MCF10A rerep,KCNH2 WT inh,SW480 rereplic,KCNH2 3.1 block
O=C(c1ccccc1)C(Cc1ccccc1)N1CCOCC1 (stereo not given),i,18µM*,6%,-3,-2%,3
COP(=O)(OC)c1nc(-c2cccc3ccccc23)oc1NCCc1ccccc1,i,?,21µM*,-4,?,-20
CCC(C)OC(=O)c1c(N)n(Cc2cccs2)c2nc3ccccc3nc12 (stereo not given),?,i,12µM*,-10,?,-2
O=C(Oc1ccc2cc(Br)ccc2c1)N1CCCCCC1,nt,nt,?,nt,0%,nt
Cc1cccc(Cn2cccc(C(=O)Nc3cc(C)on3)c2=O)c1,i,i,nt,nt,nt,nt
C#C[C@]1(O)CCC2C3C(=O)C=C4C(Cl)=CCC[C@]4(C)C3CC[C@@]21C (stereo not given in full),i,i,18µM*,3,?,-5
O=c1n(Cl)c(=O)n(Cl)c(=O)n1Cl,nt,nt,0%,nt,-6%,nt
COc1ccc(CCNC(=O)c2c(N)n(CCN3CCOCC3)c3nc4ccccc4nc23)cc1,?,?,?,-8,16µM*,6
O=C(COC(=O)CCc1c[nH]c2ccccc12)Nc1ccc([N+](=O)[O-])cc1,i,i,-82%,2,-46%,-15
Cc1ccc2c(CN3CC=C(c4ccccc4)CC3)cc(=O)oc2c1C,i,i,3%,-6,6%,-1
O=C(CCl)c1ccc(O)c(O)c1,i,i,nt,nt,nt,nt
C/C=C(\C)C(=O)N[C@@H](c1ccccc1)[C@@H](O)C(=O)O[C@H]1C[C@@]2(O)[C@@H](OC(=O)c3ccccc3)C3[C@](C)(C(=O)[C@H](OC(C)=O)C(=C1C)C2(C)C)[C@H](O)C[C@H]1OC[C@@]31OC(C)=O (stereo not given in full),0.0073µM*,?,0.23µM*,2,1.5µM*,-4
Cc1ccc(C2=NOC(C)(c3nnc(-c4ccccc4)o3)C2)cc1 (stereo not given),i,?,?,-6,0%,3

# Assay outcomes as filed in PubChem BioAssay.
